From PubChem BioAssay (NCI)
“And” between values parts separate entries of the source, which are not always exact repeats. Equal entries are not always repeated. Compounds without any hit were thinned out: in the full panel of roughly 79,000, 15% have a hit. A structure can be active in one record and inactive in another. The source made the active and inactive calls. Cut-off read from the data, not from the text of the source: active = growth inhibition above about 70%; inactive = the rest.

Legend:
[1] = NCI Yeast Anticancer Drug Screen. Data for the rad50 strain (AID 155);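 note: 0% = growth of vehicle-only cultures of the same strain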; conditions: S. cerevisiae rad50 strain growth inhibition; at 50.0 µM; stronger effect = higher value
Outline: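 DNA repair mutant yeast, compound exposure, growth read-out; inhibition is taken relative to vehicle.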

[2] = NCI Yeast Anticancer Drug Screen. Data for the mec2-1 strain (AID 157); conditions: S. cerevisiae mec2-1 strain, at 50.0 µM, stronger effect = higher value
Outline: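 Using mec2-1 yeast: add compound, measure growth, express inhibition versus vehicle-treated cultures.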

[3] = NCI Yeast Anticancer Drug Screen. Data for the sgs1 mgt1 strain (AID 161);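 note: 0% = growth of cultures given vehicle only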; conditions: S. cerevisiae sgs1 mgt1 strain, at 50.0 µM, stronger effect = higher value
Outline: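 Growth of a repair-deficient yeast mutant was monitored after compound treatment and expressed as inhibition relative to vehicle-treated cultures.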

[4] = NCI Yeast Anticancer Drug Screen. Data for the cln2 rad14 strain (AID 165);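 note: 0% = growth equal to vehicle treated cultures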; conditions: S. cerevisiae cln2 rad14 strain, at 50.0 µM, stronger effect = higher value
Outline: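 Yeast strain cln2 rad14, bearing defects in cell cycle control and DNA repair, serves as the test system; values reflect growth inhibition compared with vehicle.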

[5] = NCI Yeast Anticancer Drug Screen. Data for the bub3 strain (AID 167); conditions: S. cerevisiae bub3 mutant strain, at 50.0 µM, stronger effect = higher value
Outline: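 In this screen, a yeast mutant lacking normal mitotic checkpoint function is challenged with compound. Relative growth versus vehicle gives the inhibition value.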

[6] = NCI Yeast Anticancer Drug Screen. Data for the mlh1 rad18 strain (AID 175); conditions: S. cerevisiae mlh1 rad18 strain growth inhibition; at 50.0 µM; stronger effect = higher value
Outline: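 Steps: expose repair-defective yeast to compound; measure growth; express inhibition against vehicle-treated controls.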

Compound | growth inhibition [1] | growth inhibition [2] | growth inhibition [3] | growth inhibition [4] | growth inhibition [5] | growth inhibition [6]
CCOC(=O)C(Br)Br | 20% (inactive) | -2.7% (inactive) | -13.9% (inactive) | 22.2% (inactive) | 23.3% (inactive) | 10.6% (inactive)
CC(C)c1cc2c(cc1O)C1(C)CCCC(C)(C)C1CC2=O (centres undefined) | 27.4% (inactive) | 32.3% (inactive) | 19.9% (inactive) | 22.4% (inactive) | 27.9% (inactive) | 34.6% (inactive)
Cn1cnc([N+](=O)[O-])c1C(=O)O | 7.9% (inactive) | 25.1% (inactive) | 20.4% (inactive) | -13.2% (inactive) | -17.9% (inactive) | 6.55% (inactive)
CCN1CCCc2cc3c(C(F)(F)F)cc(=O)oc3cc21 | -6.3% (inactive) | -12.4% (inactive) | -10% (inactive) | -4.05% (inactive) | -6.45% (inactive) | -11.8% (inactive)
CN(C)P(=O)(N(C)C)N(C)C | 23.2% (inactive) | 6.4% (inactive) | -7.05% (inactive) | -16.9% (inactive) | 23.6% (inactive) | 25.1% (inactive)
CCOP(=O)(CN(CCO)CCO)OCC | -5.85% (inactive) | 12% (inactive) | 11.4% (inactive) | 0% (inactive) | -6.5% (inactive) | 4.25% (inactive)
CC1CNC2C(=O)NC(=O)NC2N1 (centres undefined) | 3.15% (inactive) | 1.95% (inactive) | -10.2% (inactive) | -5.25% (inactive) | 5.2% (inactive) | -4.7% (inactive)
CN1CCC2CCCCN2CC1=O (centres undefined) | -4.15% (inactive) | 0.45% (inactive) | -1% (inactive) | -4.35% (inactive) | -12% (inactive) | -4% (inactive)
C/C=C/C(C)C1(CC)C(=O)NC(=S)NC1=O (centres undefined) | 8.8% (inactive) | 9.65% (inactive) | 9% (inactive) | 10.6% (inactive) | -11.3% (inactive) | -13.1% (inactive)
CCCC[As](CCCC)SC1OC(COC(C)=O)C(OC(C)=O)C(OC(C)=O)C1OC(C)=O (centres undefined) | 98.6% (active) | 98.7% (active) | 98.8% (active) | 96.9% (active) | 98.5% (active) | 98.1% (active)
CCCCN(CCCC)CC(O)c1ccc(Cl)c(Cl)c1 (centres undefined) | -1.5% (inactive) | -21.3% (inactive) | 28.9% (inactive) | 41.3% (inactive) | 18% (inactive) | 7.75% (inactive)
c1ccc(C(NC2=NCCO2)c2ccccc2)cc1 | -19% (inactive) | -33% (inactive) | -60.8% (inactive) | -21.5% (inactive) | -17.2% (inactive) | -45.8% (inactive)
NS(=O)(=O)c1ccc([As]=O)cc1 (centres undefined) | -17.4% (inactive) | -8.25% (inactive) | -3.95% (inactive) | -6.9% (inactive) | -48.1% (inactive) | -37.8% (inactive)
CCOC(=O)C[CH2][Sn]([Cl])([Cl])[Cl] | 17.4% (inactive) | 22.5% (inactive) | 21.1% (inactive) | 12.3% (inactive) | 4.3% (inactive) | 20.9% (inactive)
C1CN2CN3CCN(CN1C3)C2 | 13.1% (inactive) | 12.2% (inactive) | 20.9% (inactive) | 33.2% (inactive) | 10.2% (inactive) | 13.8% (inactive)
CNCC(=O)c1ccc(O)c(O)c1 | 2.4% (inactive) | -10.1% (inactive) | -30.6% (inactive) | -9.35% (inactive) | -38.9% (inactive) | -6.75% (inactive)
[Pd].[Pd].[S-]CC[S-].[S-]CC[S-].c1ccc([PH+](c2ccccc2)c2ccccc2)cc1.c1ccc([PH+](c2ccccc2)c2ccccc2)cc1 | -4.9% (inactive) | 5.5% (inactive) | 8.9% (inactive) | -22.1% (inactive) | -2.35% (inactive) | 13.1% (inactive)
CCNCCC1(CC)C(=O)NC(=O)NC1=O | -22.2% (inactive) | -16.8% (inactive) | -27.4% (inactive) | 2.2% (inactive) | -43.7% (inactive) | -10.6% (inactive)
CC(NC1=NCCO1)c1ccco1 (centres undefined) | 4.45% (inactive) | 9.15% (inactive) | 13.2% (inactive) | 30% (inactive) | 6.7% (inactive) | -75.8% (inactive)
CC(=O)c1ccc([As](=O)(O)O)cc1 | -10.3% (inactive) | -20.4% (inactive) | -13.4% (inactive) | -21.4% (inactive) | -29.1% (inactive) | -30.8% (inactive)

Compound | growth inhibition [1] | growth inhibition [2] | growth inhibition [3] | growth inhibition [4] | growth inhibition [5] | growth inhibition [6]
CN(Cc1ccccc1)CC(O)c1ccccc1Cl (centres undefined) | -0.75% (inactive) | -2.7% (inactive) | 21.4% (inactive) | -28.2% (inactive) | 13.3% (inactive) | 25.1% (inactive)
C[C@]12C=CC(=O)NC[C@@H]1CC[C@@H]1[C@@H]2CC[C@]2(C)[C@@H](OC(=O)COc3ccc(N(CCCl)CCCl)cc3)CC[C@@H]12 | 18.1% (inactive) | 5.05% (inactive) | 8.1% (inactive) | 1.2% (inactive) | 3.05% (inactive) | -7.65% (inactive)
CC(C)CC(NC=O)C(=O)NC(Cc1ccccc1)NC(=O)CNC(=O)C(C)NC(=O)C(N)Cc1ccc(O)cc1 (centres undefined) | -17.3% (inactive) | -9.9% (inactive) | -0.9% (inactive) | 15.4% (inactive) | -5.15% (inactive) | -6.45% (inactive)
O=Cc1ccccc1O.[Pr] | 29.1% (inactive) | -24.4% (inactive) | 37% (inactive) | 8.4% (inactive) | 24.4% (inactive) | 28.6% (inactive)
O=S(=O)(c1ccccc1)N1C2CCCC21 (centres undefined) | 14.1% (inactive) | 2.55% (inactive) | 7.05% (inactive) | -2.75% (inactive) | 7.5% (inactive) | -21.5% (inactive)
CCC1=CC2CN3CCc4c([nH]c5ccccc45)C(C(=O)OC)(C2)C13 (centres undefined) | 30.2% (inactive) and -9.75% (inactive) | -26.9% (inactive) and -17.9% (inactive) | -12.8% (inactive) and -33.1% (inactive) | -19.3% (inactive) and -6.65% (inactive) | -2.3% (inactive) and -38.2% (inactive) | -17.6% (inactive) and -19.2% (inactive)
CC1(C)SC2C(NC(=O)COc3ccccc3)C(=O)N2C1C(=O)O (centres undefined) (tested in a mixture with another compound) | -3.75% (inactive) | 8.1% (inactive) | 2.3% (inactive) | -24.4% (inactive) | -2.15% (inactive) | 10% (inactive)
CN(C)C(=O)C(Cl)Cl | -0.75% (inactive) | 7.3% (inactive) | -4% (inactive) | -7.25% (inactive) | 12.8% (inactive) | 2.25% (inactive)
C[C@H]1C(=O)O[C@@H]2CCN3CC=C(COC(=O)[C@](C)(O)[C@@]1(C)O)[C@H]23 | -4.7% (inactive) | -4.2% (inactive) | 11.9% (inactive) | -2.85% (inactive) | -9.6% (inactive) | -44.1% (inactive)
Cc1ccc(NC(=O)C(=O)C2C(=O)NC(=O)NC2=O)cc1C | -4.9% (inactive) | -14.3% (inactive) | -34.6% (inactive) | 3.85% (inactive) | -19.9% (inactive) | -23.2% (inactive)
NC(CCOCCP(=O)(O)O)C(=O)O (centres undefined) | -51.3% (inactive) | -36.4% (inactive) | -44% (inactive) | -8% (inactive) | -15.3% (inactive) | -40.1% (inactive)
CCCCOS(C)(=O)=O | 19.6% (inactive) | -13.8% (inactive) | 22.4% (inactive) | 5.8% (inactive) | 21.4% (inactive) | 29.4% (inactive)
COCCCNCCCN1CC1 | 2.25% (inactive) | -4.4% (inactive) | -6.9% (inactive) | -22.7% (inactive) | -22.4% (inactive) | 10.1% (inactive)
Cc1ccc(SP(=S)(Sc2ccc(C)cc2)Sc2ccc(C)cc2)cc1 | 11.7% (inactive) | -65.8% (inactive) | -4.15% (inactive) | -29.9% (inactive) | -12.2% (inactive) | 10% (inactive)
COCC#CCN(C)C | -7.75% (inactive) | -8.3% (inactive) | -13.8% (inactive) | 2.85% (inactive) | 9.95% (inactive) | -9.4% (inactive)
c1ccc2c(c1)-c1ccccc1C1NC21 (centres undefined) | 21.3% (inactive) and 69% (inactive) | 2.3% (inactive) and 47.4% (inactive) | 21.9% (inactive) and 48.2% (inactive) | 10.7% (inactive) and 56.1% (inactive) | 20.5% (inactive) and 98.5% (active) | -50.5% (inactive) and 51.2% (inactive)
CC(=O)OC1CCC2(C)C3CCC4(C)C(Oc5ccccc5)CCC4C3CC(Br)C2(O)C1 (centres undefined) | -48% (inactive) | -29.9% (inactive) | -35.9% (inactive) | 2.75% (inactive) | -31.6% (inactive) | -43% (inactive)
Oc1ccc2ccccc2c1N=Nc1ccccc1 | -10.8% (inactive) and 10.3% (inactive) | -6.5% (inactive) and -18.8% (inactive) | -12.6% (inactive) and -7.95% (inactive) | -21.9% (inactive) and -9.7% (inactive) | 0.9% (inactive) and -18.4% (inactive) | 3.1% (inactive) and 2.3% (inactive)
CCCC(Br)C(=O)OCC (centres undefined) | 13.6% (inactive) | 4.35% (inactive) | -8.1% (inactive) | 0.15% (inactive) | 0.25% (inactive) | 9.1% (inactive)
